SMILES strings stand for the structures. Results filed as inconclusive are left out. A call without a number means that no potency is given here. The source made the active and inactive calls. The call rests on the fitted dose curve; in most records, active means well fitted cell-killing curve with a large enough effect in the repeat runs; inconclusive means weak or mixed curves, or effect the other way; inactive means no such curve, though single readings can be large or run the other way.
Potency means the concentration at half of the fitted maximal effect.

This experiment is described as follows: qHTS assay to identify small molecule antagonists of the sonic hedgehog signaling (Shh) pathway - cell viability counter screen (AID 1259367). Further: nearly all actives have a fitted effect of over 55% in size. The following applies: NIH/3T3 Gli1-Luc viability, CellTiter-Fluor, 24 h; series mostly up to 92.4 µM. An excerpt:
National Center for Advancing Translational Sciences [NCATS]
NIH Chemical Genomics Center [NCGC]
U.S. Environmental Protection Agency [EPA]
National Institutes of Environmental Health Sciences [NIEHS]
National Toxicology Program [NTP]
U.S. Food and Drug Administration [FDA]
The sonic hedgehog (Shh) pathway is essential for normal embryonic development. Dysregulation of the Shh pathway can cause severe developmental defects in organs. Therefore chemicals that interfere with the pathway are potential developmental toxicants. A cell line designated 3T3Gli1-Luc (DMB/OARSA/CFSAN/FDA, Laurel, MD), a NIH/3T3 derived clone containing stably integrated Gli1-Luc reporter is used to detect chemical interference of the Shh pathway, by changes in the expression of the firefly Luc gene under the control of the Gli1 transcriptional response element. This cell line was used to screen Tox21 libraries for identifying and prioritizing the potential developmental toxicants that interfere Shh pathway. Conditioned medium-stimulated mode was used to screen for chemicals inhibiting Shh signaling. The cytotoxicity of the compounds was tested in parallel by measuring the cell viability using CellTiter-Fluor assay system (Promega, Madison, WI) in the same wells.
Tox21 Assay Protocol Summary:
3T3 Gli1-Luc cells were dispensed at 2,000 per well in 5uL of culture medium into white solid bottom 1536-well plates (Greiner Bio-One, Monroe, NC) using a Multidrop Combi (Thermo Scientific, Waltham, MA) dispenser. The assay plates were incubated at 37 C and 5% CO2 for 4hr, and then 23nL of compounds dissolved in DMSO and positive control were transferred using a Pintool station (Wako, San Diego, CA). The compound transfer was followed by the addition of 1ul conditioned medium or assay buffer using two separate tips of Flying Reagent Dispenser (FRD, Aurora Discovery, San Diego, CA). The assay plates were incubated at 37C and 5% CO2 for 24hr. For viability read, after 23hr of compound treatment, 1uL of CellTiter-Fluor reagent (Promega Corporation, Madison, WI) was added to each well of the assay plates using Flying Reagent Dispenser (FRD, Aurora Discovery, San Diego, CA) and incubated the assay plates at 37C for 1hr. The fluorescence signal was quantified using a ViewLux plate reader (Perkin Elmer, Shelton, CT).
`O=C(OC1CCCCC1)c1ccccc1C(=O)OC1CCCCC1`: the Potency result is “inactive”.
Take `CCO[C@H]1O[C@@H]2OC3(C)CC[C@H]4[C@H](C)CC[C@@H]([C@H]1C)[C@@]24OO3`: the Potency result is “inactive”.
Still for that read-out and setting: under `CCOP(O)OCC` stands “inactive”; under `C=CCOC(C)=O`, “inactive”.
The same measure, in the same setting: under `CNP(=O)(OC)Oc1ccc(C(C)(C)C)cc1Cl` (stereo not given) stands “inactive”.
As for `CC(C)(CCl)C(=O)Cl`, the Potency was 12.2 µM (active).
The same measure, in the same setting: then `CC(C)(OO)c1ccccc1`, with “inactive”; and `CCC(Cl)CCl` (stereo not given), with “inactive”.
On the same count and under the same terms, under `Clc1ccc(C2(Cn3cncn3)CC(Br)CO2)c(Cl)c1` (stereo not given) stands “inactive”; under `CC(=O)[C@H]1CC[C@H]2[C@@H]3CC[C@H]4C[C@](C)(O)CC[C@]4(C)[C@H]3CC[C@]12C`, “inactive”; under `COC(N)=O`, “inactive”.
Same read-out and setting: then `CCOP(=S)(Oc1ccc([N+](=O)[O-])cc1)c1ccccc1` (stereo not given), with “inactive”; and `Brc1ccc(Oc2ccccc2)cc1`, with “inactive”.
On to `O=C1c2ccccc2C(=O)C1C(=O)C(c1ccccc1)c1ccccc1`, for which the Potency result was “inactive”.
As to `CO[C@@H]1[C@H](OC(=O)NC(=O)CCl)CC[C@]2(CO2)[C@H]1[C@@]1(C)O[C@@H]1CC=C(C)C`, the viability change, negative = cytotoxic is -7.4% [at 19 µM] (inactive).
In the case of `Cc1ccc(N)cc1C`, the Potency result was “inactive”.
As to `O=Cc1ccc(Cl)cc1Cl`, the Potency result was “inactive”.
On the same count and under the same terms, under `CNC(C)Cc1ccccc1OC` (stereo not given) stands “inactive”.
Still for that read-out and setting: under `CC(=O)NC1CCSC1=O` (stereo not given) stands “inactive”.
The same measure, in the same setting: under `[CH3][Sn]([CH3])([Cl])[Cl]` stands “inactive”.
On to `CCOP(=S)(OCC)Oc1cc(Cl)c(Br)cc1Cl`, for which the Potency entry is “inactive”.
Still for that read-out and setting: under `COc1nn(C(=O)NS(=O)(=O)c2ccccc2OC(F)(F)F)c(=O)n1C` stands “inactive”; under `CCCCNP(N)(N)=S`, “inactive”; under `Cn1sc(Cl)cc1=O`, “inactive”.
Still for that read-out and setting: under `CC(C)N(C(=O)COc1nnc(C(F)(F)F)s1)c1ccc(F)cc1` stands “inactive”; under `CO/N=C(/C(=O)OC)c1ccccc1COc1ccccc1C`, “inactive”; under `CCCCCCC#N`, “inactive”.
Turning to `N#CCc1ccccc1`, the Potency entry is “inactive”.
Still for that read-out and setting: then `O=C(CBr)Nc1ccc(Cl)cc1C(=O)c1ccccc1F`, with “inactive”.
Regarding `C=CCC1([C@H](C)CCC)C(=O)NC(=O)NC1=O`, the Potency result is “inactive”.
On the same count and under the same terms, then `Clc1cc(C(Cl)(Cl)Cl)cnc1Cl`, with “inactive”.
The same measure, in the same setting: under `COc1cc(CC(C)N)cc2c1OCO2` (stereo not given) stands “inactive”.
On the same count and under the same terms, then `CC(=O)CCC(C)=O`, with “inactive”.
As for `CN1C[C@H](CNC(=O)OCc2ccccc2)C[C@@H]2c3cccc4c3c(cn4C)C[C@H]21`, the Potency result was “inactive”.
For `C[C@]12CC[C@H]3[C@@H](CCC4=CC(=O)CC[C@@H]43)[C@@H]1CC[C@@H]2OC(=O)CCC1CCCCC1`, the Potency entry was “inactive”.
On to `NCC(CC(=O)O)c1ccc(Cl)cc1` (stereo not given), for which the viability change, negative = cytotoxic is 1.24% [at 0.349 µM] (inactive).
In the case of `c1ccc(C2CC2)c(OCC2=NCCN2)c1`, the Potency result was “inactive”.
As for `Oc1ccc(Cl)c(Cl)c1Cl`, the Potency entry was “inactive”.
On the same count and under the same terms, then `Sc1ccccc1Cl`, with “inactive”; and `CCOc1ccc(C(C)(C)COCc2cccc(Oc3ccccc3)c2)cc1`, with “inactive”.
